According to PubChem BioAssay AID686978 (National Center for Advancing Translational Sciences (NCATS), 2013):
Values joined by “and” are separate entries in the source; they are usually repeats but may differ in a detail not shown here. Equal entries are not always repeated. Out of some 420,000 compounds screened, about 64,000 (15%) were called active. About 27% were inconclusive and are not listed. Calls follow the shape of the dose curve; as a rule, active = well fitted inhibition curve with a large enough effect; inconclusive = small, poorly fitted or top-dose-only effect; inactive = flat fitted curve, though single readings scatter. A selection follows. Where a call stands in place of a potency, no number is given.

assay: qHTS for Inhibitors of human tyrosyl-DNA phosphodiesterase 1 (TDP1): qHTS in cells in absence of CPT; conditions: DT40 Tdp1-/- hTDP1 cells, no CPT, ATP luminescence, 48 h; activity change, negative = growth inhibition: at 46.2 µM (top of the series); also: nearly all actives have a fitted effect of over 55% in size
How it was run: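 Readout: luminescence from CellTiter-Glo after 30 min in the dark at RT. Cells: DT40 Tdp1-/- with stable hTDP1, 400/well. Exposure: compounds alone, ≥48 hr, 37 °C.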
Potency is read from the fitted curve at half-maximal effect.

Structure (SMILES)	Potency
COC(=O)c1cn(C(=O)c2ccc(Cl)cc2)c2ccccc12	inactive
Cc1nnc(SC(C(=O)c2ccccc2)c2ccccc2)[nH]c1=O (configuration not stated)	inactive
COc1ccc2[nH]c3c(c2c1)CCN1C(=O)C(CC(=O)NCCc2ccccn2)C[C@H](C(=O)N2CCOCC2)[C@@]31C (some centres not stated)	inactive
CC(Sc1nnc(Cc2ccc([N+](=O)[O-])cc2)o1)C(N)=O (configuration not stated)	inactive
CC(C)C1CC2=C(C(=O)OC(C)(C)O2)C(c2ccc(F)cc2)O1 (configuration not stated)	inactive
CC(C)Sc1ncnc2c1cnn2-c1ccccc1	inactive
Cc1cc(=O)oc2cc(OC(C)C(=O)Nc3ccc(N4CCOCC4)cc3)ccc12 (configuration not stated)	inactive
CC1CCN(S(=O)(=O)c2ccc3c(c2)n(C)c(=O)n3C)CC1	inactive
CCCCNC(=O)CCn1c(=O)c2ccccc2n(Cc2cc(C)ccc2C)c1=O	inactive
Cc1ccc(C)c(SCc2nc3sc(C(=O)O)c(C)c3c(=O)[nH]2)c1	inactive
CCOc1ccc(C(=O)Nc2ccc3nc4c(c(Nc5ccccc5OC)c3c2)CCCC4)cc1	4.61 µM (active)
C=CCN1CCN(C(=O)CCCc2ccccc2)CC1	inactive
O=C(NCc1ccccn1)[C@@H]1CCCN1C(=O)[C@@H]1CCCN1C(=O)c1ccccc1	inactive
CC(=O)c1ccc(Cc2ncc(C(F)(F)F)cc2Cl)s1	inactive
O=C(O)C1CCCCC1C(=O)N1CCN(S(=O)(=O)c2ccc(F)cc2)CC1 (configuration not stated)	inactive
Cc1cccc(NC(=O)CCN2CC(C)CC(C)C2)c1 (configuration not stated)	inactive
Cc1nn(-c2ccccc2)nc1C(=O)OCC(=O)N1CCCCC1C (configuration not stated)	inactive
COc1ccc(CNC(=O)Cn2nnc(-c3ccccc3F)n2)cc1	inactive
O=C(c1cc(-c2ccc(O)cc2)on1)N1CCCc2ccccc21	inactive
COc1ccc2oc(=O)cc(CN3CCOCC3)c2c1	inactive
COC(=O)c1ccc(COC(=O)c2cnccn2)cc1	inactive
COc1ccc(N2CCN(S(=O)(=O)c3ccc4c(c3)N(C(C)=O)CCO4)CC2)cc1	inactive
O=S(=O)(c1ccc(F)cc1)N1CC=C(c2ccccc2)CC1	inactive
CCOC(=O)c1nn(-c2ccccc2F)c2nc(Nc3ccccc3)cc(=O)n12	inactive
Cc1ccc(C)c(NC(=O)CSc2nnc(Cc3cccn3C)n2-c2ccc(F)cc2)c1	inactive
CSc1ncc(Cl)c(C(=O)Nc2cc(C)ccc2C)n1	inactive

Structure (SMILES)	Potency
Nc1nonc1-c1noc(-c2ccc(Br)o2)n1	inactive
O=C(O)c1cc(Cl)c(Cl)cc1C(=O)Nc1cccc2ncccc12	inactive
COc1ccc(C2C(=O)N(C3CCCCCC3)CC(=O)N2CCc2ccc(Cl)cc2)cc1OC (configuration not stated)	23.1 µM (active)
COc1ccc(NC(=O)C(CC(C)C)NC(=O)C2CCC(C)CC2)cc1 (configuration not stated)	inactive
CN(CCO)S(=O)(=O)c1ccc2c(c1)C(=O)c1cc(S(=O)(=O)N(C)CCO)ccc1-2	inactive
CC[C@]12c3[nH]c4cc(CCC(=O)N(C)C)ccc4c3CCN1C(=O)[C@@H](CC(=O)NCCCN(C)C)C[C@@H]2C(=O)N1CCN(C(=O)c2ccco2)CC1	inactive
S=C(NCCC1=CCCCC1)Nc1ccccc1	23.1 µM (active)
C=CCC[C@@H](Cc1ccc(F)cc1)C(=O)OC[C@@H](C)NC(=O)[C@H](CC=C)CC(=O)N(CCO)Cc1ccccc1	8.2 µM (active)
COc1ccc(-c2ccc(CCC(=O)O)n2-c2ccc(O)cc2)cc1	inactive
COc1ccc(C(=O)NN(C)c2nc(-c3ccccc3)cc(C)c2S(C)(=O)=O)cc1	18.4 µM (active)
COC(C[C@@H](O)C[C@@H](O)[C@H](C)OCc1ccccc1)OC	inactive
OCC1(CO)CC2(C1)CC(CO)(CO)C2	inactive
Cc1c(C(=O)N/N=C/c2ccccc2)[nH]c2c([N+](=O)[O-])cccc12	0.92 µM (active)
Cc1nc(N)sc1N=Nc1c(C)n(C)n(-c2ccccc2)c1=O	inactive
Oc1ccc(Br)cc1/C=N/Nc1ccccn1	3.66 µM (active)
COC(=O)c1cccc(Cn2nnc3sc4c(c3c2=O)CCC(C(C)(C)C)C4)c1 (configuration not stated)	18.4 µM (active)
Cc1ccc(C(=O)N(CN2CCCC2=O)c2ccc(F)cc2)cc1	inactive
CC1(C(=O)NS(=O)(=O)c2ccc(C#N)cc2)CCN1C(=O)CC1CCCC1 (configuration not stated)	inactive
O=c1[nH]nc(CSCc2ccccc2Cl)[nH]1	inactive
O=C(CN1CCOCC1)N/N=C/c1ccc(-c2ccc(Br)cc2)o1	inactive
OCCC1CN(Cc2ccc3nsnc3c2)CCN1C1CCCCC1 (configuration not stated)	inactive
CCOC(=O)C1(Cc2cccc(OC)c2)CCN(C(C)CC(C)(C)O)CC1 (configuration not stated)	inactive
CSCCC(NC(N)=O)C(=O)N(C)CC(=O)Nc1ccc(C)cc1 (configuration not stated)	inactive
OCCN1CCN(C(=S)c2ccc(-c3ccccc3)cc2)CC1	inactive
CCc1ccc(OCC2c3cc(OC)c(OC)cc3CCN2C(C)=O)cc1 (configuration not stated)	13 µM (active)
CCCNC(=O)C1(C)CCCN(Cc2c(C)nn(-c3ccccc3)c2C)C1 (configuration not stated)	inactive

Structure (SMILES)	Potency
COc1ccc2c(c1)CC[C@@H]1[C@@H]2CC[C@]2(C)C(=O)CC[C@@H]12	inactive
O=C(Cc1ccsc1)N1CCN(S(=O)(=O)c2cc(C(F)(F)F)cc(C(F)(F)F)c2)CC1	inactive
O=C(CSc1ccc(Cl)cc1)NC1CC1	inactive
CC(C)COc1ccc(C(=O)NNC(=O)CCC(=O)c2cccs2)cc1	inactive
C=C(C)CNC(=S)/N=c1\scc(C)n1CC	20.6 µM (active)
COC(=O)c1ccc(COC(=O)CNC(=O)c2cccc(OC)c2)o1	inactive
COCc1c(C(=O)OCC(=O)Nc2ccc(OC(F)F)cc2)oc2ccccc12	inactive
Cc1ccc(S(=O)(=O)N(C)C)cc1NC(=O)c1ccccc1Br	inactive
CCOc1ccc(NS(=O)(=O)c2ccc(N)cc2)nn1	inactive
COc1ccc(N2CCN(C(=O)CSCc3nc(-c4ccccc4Cl)oc3C)CC2)cc1	16.4 µM (active)
COc1ccccc1NC(=O)/C=C/C(N)=O	2.91 µM (active)
CCCOc1ccc(NC(=O)CC2C(=O)N(c3ccccc3)C(=O)N2Cc2ccco2)cc1 (configuration not stated)	20.6 µM (active)
CC(=O)N1CCN(CC(=O)Nc2ccc(C)c(F)c2)CC1	inactive
O=C(OCC(=O)N1CCCCCC1)c1cnc(Cl)c(Cl)c1	inactive
N#Cc1cccc(NC(=O)CCC2CCCC2)c1	inactive
O=C(Nc1nnc(-c2ccc(Cl)cc2)o1)c1ccccc1Br	18.4 µM (active)
O=C(c1cnccn1)N1CCC[C@@]2(CCN(Cc3ccncc3)C2)C1	inactive
CCCCc1nc(SCC(=O)Nc2nnc(C(C)C)s2)n[nH]1	inactive
CCOc1cc(C(C(=O)NCC2CCCO2)N(C(=O)Cn2nnc3ccccc32)c2cccc(OC)c2)ccc1O (configuration not stated)	inactive
O=c1[nH]c2ccccc2n1C1CCN(CCOc2ccccc2)CC1	4.11 µM (active)
CCOC(=O)CCP(=O)(O)C(O)(c1ccccc1)c1ccccc1	inactive
O=C1CC(c2ccc(F)cc2F)c2cc3c(cc2N1)OCO3 (configuration not stated)	inactive
CC(=O)N1CCN(S(=O)(=O)c2ccc(C)c([N+](=O)[O-])c2)C1C(C)C (configuration not stated)	inactive
COc1ccc(/C=N/NC(=O)c2ccccc2)cc1OS(=O)(=O)c1ccccc1	13 µM (active)
Cn1nc(C(F)(F)F)cc1-c1ccc(/C=C(\C#N)C(=O)c2cccc(C(F)(F)F)c2)s1	inactive
CCOc1cccc(/C=N/NC(=S)NCCN2CCOCC2)c1O	2.91 µM (active)

Structure (SMILES)	Potency
Cc1nn(CC(=O)NC2CCCCC2)c(=O)c2cccn12	inactive
CN(Cc1ccccc1F)C(=O)C(Cc1ccccc1)NC(=O)c1ccccc1 (configuration not stated)	16.4 µM (active)
COCCn1c(=O)c(-c2ccc(OC)cc2)nc2cnc(Oc3cccc(Cl)c3)nc21	inactive
C[C@H]1Cn2cnc(C(=O)N[C@H](C)c3ccccc3)c2C(=O)N1	inactive
CC1(C(=O)NCc2ccccc2)CN(S(C)(=O)=O)CC(=O)N1CC(F)(F)F (configuration not stated)	inactive
CC(C)C(NC(=O)c1c(F)cccc1F)C(=O)NCc1ccncc1 (configuration not stated)	inactive
COc1ccc(OC)c(S(=O)(=O)NCCC(C)C)c1	inactive
O=C(C1CCN(C2CCN(Cc3cccc4c3OCO4)CC2)CC1)N1CCOCC1	inactive
COc1cccc(/C=C/C(=O)Nc2ccc3c(c2)OCCO3)c1	inactive
CCc1nnc(NC(=O)CSCc2cc(=O)n3cc(C)sc3n2)s1	inactive
COCCCNc1ccn2nc(-c3ccc(CC(C)C)cc3)cc2n1	inactive
Cc1ccc(CNC(=O)CSc2nnc3c(n2)[nH]c2ccc(F)cc23)cc1	inactive
CCc1nnc(NC(=O)c2cc(S(=O)(=O)N3CCCCC3)ccc2C)s1	inactive
CCCCNC(=O)C(C)N(CCN(C)C)C(=O)CCCN1C(=O)NC(c2ccc(Cl)cc2)C(C(=O)OCc2ccccc2)=C1C (configuration not stated)	18.4 µM (active)
O=C(COC(=O)CSc1ccccc1)Nc1ccc(F)cc1F	inactive
O=C(OCc1ccc([N+](=O)[O-])cc1)c1ccccn1	inactive
S=c1[nH]nc(-c2ccncc2)n1/N=C/c1ccccc1Cl	inactive
O=C(CCC(=O)OCc1cccc(C(=O)Oc2ccccc2)c1)Nc1cccc2ccccc12	inactive
O=C(Cn1nnc(-c2ccc(CN3CCOCC3)cc2)n1)NC1CCCCC1	inactive
Cc1c(C(=O)NCC2CCCN(C)C2)cnn1-c1nccc(-c2ccco2)n1 (configuration not stated)	inactive
CCOC(=O)Cc1csc(NC(NC(=O)OCC)(C(F)(F)F)C(F)(F)F)n1	inactive
Brc1ccc(CN2CC[C@H]3C=CCc4cccc(c43)C2)cc1	15.8 µM (active) and 20.6 µM (active)
CCC1Oc2ccc(Cl)cc2N(CC(=O)O)C1=O (configuration not stated)	inactive
CC(=O)c1cnn(-c2cc(Oc3ccc(F)cc3)ncn2)c1C	inactive
